Assay outcomes: PubChem BioAssay, National Center for Advancing Translational Sciences (NCATS)
The list is not random: actives were taken first. Their share in the collection is about 2.4%.
D2 ag-1: D2 dopamine receptor (human) agonism | HEK293 T-REx D2 cells, calcium flux agonist mode | activation, % at 2 µM | actives 0.53% (n = 340,000);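 active = activation over 3 SD above normal in the single-dose calcium agonist read, cut at about 30% in these data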; also: 0% is about no effect
Target sequence (P14416 whole entry, looked up): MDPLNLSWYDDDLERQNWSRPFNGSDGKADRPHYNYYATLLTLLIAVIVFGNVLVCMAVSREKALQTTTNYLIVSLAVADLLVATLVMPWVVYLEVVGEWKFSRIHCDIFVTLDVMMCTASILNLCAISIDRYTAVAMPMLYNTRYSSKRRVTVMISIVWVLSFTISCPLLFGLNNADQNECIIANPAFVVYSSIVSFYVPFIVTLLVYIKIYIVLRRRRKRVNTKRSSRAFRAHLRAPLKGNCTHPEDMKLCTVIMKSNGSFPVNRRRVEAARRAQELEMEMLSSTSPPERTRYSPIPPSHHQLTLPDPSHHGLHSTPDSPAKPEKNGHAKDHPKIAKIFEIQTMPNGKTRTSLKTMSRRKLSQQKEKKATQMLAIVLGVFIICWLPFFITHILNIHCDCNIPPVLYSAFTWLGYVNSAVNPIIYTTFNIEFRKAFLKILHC
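Tetracycline-induced HEK293 T-REx cells with force-coupled D2 receptor, plated overnight at 30 C, loaded with no-wash calcium dye. After a 10 s baseline, compound was pin-added and calcium flux read kinetically for 180 s; calcium rises flagged agonists.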
D2 ag-2: agonists of human D2 dopamine receptor (beta-arrestin) | DiscoveRx PathHunter D2 beta-arrestin, luminescence, 90 min; 100% = 57 uM dopamine signal | activation, % (no concentration beside the values) | actives 0.084% (n = 360,000) | AID 624465; in the data active = activation above about 40%; inconclusive = between about 15% and that limit
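DiscoveRx PathHunter D2 beta-arrestin cells (2,100/well) attached overnight, then compound-stimulated 90 min at 37 C in HBSS/10 mM HEPES/0.1% Tween-20 buffer; beta-galactosidase complementation read by luminescence after 1 h at ambient temperature. Dopamine 57 uM final (EC100) as control.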
D2 PAM-1: positive allosteric modulators of human D2 dopamine receptor; HEK293 T-REx D2, calcium flux, EC20 dopamine potentiation; potentiation, % at 10 µM; actives 0.34% (n = 340,000); AID 485347;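 active = potentiation over 3 SD above the plate norm, cut at about 30% in these data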; also: 0% is about no effect
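Primary screen. Calcium kinetics in induced HEK293 T-REx D2 cells: compound pre-addition 180 s, EC20 dopamine, 180 s more.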
D2 antagonist: antagonists of human D2 dopamine receptor; P14416; HEK293 TREx D2 cells, calcium flux, dopamine EC80; inhibition, % at 10 µM; actives 2% (n = 340,000); in the data active = inhibition above about 30%; inactive = below that, where a call was filed; also: 0% is about no effect
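HEK293 T-REx D2 cells, tet-induced, calcium dye no-wash. Cpd pintool add, 180 s kinetic, then EC80 DA, 180 s kinetic. Ca flux read.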
D2 PAM-2: positive allosteric modulators of human D2 dopamine receptor. P14416. DiscoveRx D2 beta-arrestin cells, luminescence, 90 min; 100% = 57 uM dopamine signal. potentiation, % (no concentration beside the values). actives 0.23% (n = 360,000). AID 624464; in the data active = potentiation above about 50%; inconclusive = mostly about 30% to 49%
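PathHunter D2 cells, attached overnight at 37 deg C, received compound in DMSO plus dopamine at EC20 (50 nM final) for 90 min at 37 deg C. Beta-arrestin recruitment was read as luminescence after 1 h with detection reagent at ambient temperature.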
The depositor's hits bear a star; ? = inconclusive; nt = no result shown.

SMILES	D2 ag-1	D2 ag-2	D2 PAM-1	D2 antagonist	D2 PAM-2
NC(=O)CCN1CCN(CCOC2Cc3cc(Cl)ccc3Sc3ccccc32)CC1 (stereo not drawn)	0	3	-25	94*	-37
C/C(=C\C(=O)c1ccncc1)Nc1ccccc1O	nt	10	nt	nt	50*
CC1(C(=O)NCc2cccc3ccccc23)CCN1Cc1ccc(OC(F)(F)F)cc1 (stereo not drawn)	nt	-6	nt	nt	-14
COc1ccc(C2/C(=C(/O)c3ccc(S(=O)(=O)N4CCOCC4)cc3)C(=O)C(=O)N2CCN2CCOCC2)cc1 (stereo not drawn)	1	-2	-8	40*	-9
COc1ccc(N(C(=O)CNC(=O)c2cccs2)C(C(=O)NCC2CCCO2)c2ccccc2)cc1 (stereo not drawn)	0	4	-16	80*	-2
COC(=O)c1cc(NC(=O)CN(c2cccc(OC)c2)S(=O)(=O)c2ccccc2)ccc1Cl	2	-2	3	13	-11
CC(=O)Nc1cccc(-c2ccnc3c2CC(C(=O)Nc2ccc(C(C)C)cc2)O3)c1 (stereo not drawn)	nt	-3	nt	nt	-5
O=C(Nc1ccc2oc(-c3ccccc3)nc2c1)c1cc(-n2cnnc2)ccc1Cl	nt	4	nt	nt	0
Cc1cccc(N(CC(=O)N2CCCC2)S(=O)(=O)c2ccccc2)c1	nt	-1	nt	nt	2
CCn1c(=O)c(C(C)=O)nc2ccccc21	0	-4	-2	33*	-8
Cc1ccc(Nc2nnc(SCC(=O)NC3CCS(=O)(=O)C3)s2)c(C)c1 (stereo not drawn)	1	-7	-8	39*	-35
Cc1cc(C)c2c(NC(=O)c3ccccc3)c(C(=O)Nc3ccc(F)cc3)sc2n1	1	nt	3	nt	nt
CCc1ccccc1NC1Nc2cc(C)nn2S1 (stereo not drawn)	0	-4	56*	8	-8
COc1ccccc1CN=c1c([N+](=O)[O-])nn(-c2ccc3c(c2)OCCO3)n1O	-1	?	5	8	129*
Cc1cc(C(N)=O)c2ccccc2n1	-1	2	-14	50*	8
Oc1ccc(-c2nc(-c3ccc(O)c(O)c3)cs2)cc1	3	14	-5	-5	50*
O=C1c2cccc3c(N4CCCCC4)ccc(c23)C(=O)N1c1ccc(O)cc1	66*	1	-4	29	-6
COCc1nnc(NC(C)=O)s1	0	-2	-9	32*	-4
O=C(CN1C(=O)CSc2ccc(S(=O)(=O)N3CCOCC3)cc21)NCCCN1CCOCC1	0	0	6	9	-6
Cn1c(SCc2ccc(Br)cc2)nc2c([nH]c3ccccc32)c1=O	nt	nt	9	nt	nt
COc1ccc(-c2cc(NC=O)c3ncc(-c4cccc(C(=O)NCCN(C)C)c4)n3c2)c(OC)c1	nt	5	nt	nt	-3
Cc1ccc([N+](=O)[O-])cc1NC(=O)C1CCCC1	2	-1	-1	0	-12
COc1ccc(C(CNc2ccc(S(=O)(=O)N3CCN(C)CC3)cc2[N+](=O)[O-])N(C)C)cc1 (stereo not drawn)	1	-3	-15	5	-2
CCNc1nc(CSc2ccccc2)nc2sc(C)c(C)c12	-1	2	0	39*	-17
O=C(NC1=NCCS1)c1cccc(S(=O)(=O)N2CCOCC2)c1	0	0	-8	34*	-4
SMILES	D2 ag-1	D2 ag-2	D2 PAM-1	D2 antagonist	D2 PAM-2
COC(=O)c1ccccc1NC(=O)Nc1cccs1	0	-2	-7	38*	-24
C=CCOc1ccccc1CN1CCC(C(=O)Nc2cccc(-c3ccn[nH]3)c2)CC1	1	0	-4	92*	-33
CN(C)CCCCOc1ccccc1F	0	-2	-6	-1	-13
CCOC(=O)c1c(C)[nH]c(C)c1S(=O)(=O)N1CCCC(C(=O)Nc2ccccc2OCC)C1 (stereo not drawn)	0	nt	0	nt	nt
Cc1ccc(NC(=O)CS(=O)(=O)c2cn(C)c3ccccc23)c(C)c1	-1	-1	8	16	-5
CCc1nc2ccc(C(=O)NCCCN(C)C)cn2c1N(C)Cc1ccc(OC)cc1	nt	-8	nt	nt	-15
FC(F)(F)c1nnc2ccc(NCc3ccccc3)nn12	0	4	2	80*	2
Cc1ccc(CNC(=O)C2CCCN(S(=O)(=O)c3ccc4c(ccn4C)c3)C2)cc1 (stereo not drawn)	0	nt	1	nt	nt
